AF4-AF9 inh = inhibitors of AF4 peptide binding to AF9, primary screen, biochemical, AlphaScreen, biotin-AF4 peptide, FLAG-AF9, single point. inhibition, % at 10 µM. hit rate 0.47% among 350,000. Protein AF-9 (Homo sapiens), P42568;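 active = every replicate reaching a set inhibition limit, whatever the replicate mean, cut at about 25% in these data; inconclusive = mean inhibition reaches that limit but some replicates miss it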;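 also: 0% = plate neutral control median and 100% = total signal loss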
CASP6 VEID inh = human caspase-6 inhibitors, primary screen, biochemical, VEID-R110 fluorescence, single point, set 2; purified caspase-6, Z-VEID-R110 cleavage fluorescence; inhibition, % at 12.5 µM; hit rate 0.53% among 350,000;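 active = mean inhibition across replicates at least about 35%, with every replicate also reaching that limit, limit read from the data; inconclusive = only one of the two criteria met; inactive = neither criterion met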;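 also: 0% = median of neutral control wells and 100% = no fluorescence left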
RAD52 anneal inh = RAD52 DNA annealing inhibitors, primary screen, biochemical, FRET, single point, set 2; inhibition, % at 18.7 µM; hit rate 0.46% among 360,000; recombinant RAD52 DNA annealing, FRET fluorescence;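 active = every replicate showing at least 50% inhibition; inconclusive = mean inhibition at least 50% but not in every replicate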
NSD2 HMT inh = NSD2 histone methyltransferase inhibitors, primary screen, biochemical, AlphaScreen, single concentration, set 2. inhibition, % at 12.5 µM. NSD2 peptide methylation, 120 min. hit rate 0.54% among 310,000. Histone-lysine N-methyltransferase NSD2 (Homo sapiens), O96028; in the data active = inhibition above about 50%
rRNA inh HTS = reduced GFP signal of wild-type E. coli, primary screen, bacterial rRNA inhibitor project, GFP/RFP fluorescence, OD600, single point; AID 720706, 2013; hit rate 1.6% among 350,000; GFP signal change (wild-type ribosome), % (test concentration not listed); E. coli WT GFP vs humanized-ribosome RFP mutants, 24 h; hits give low values; DMSO median 0, no signal -100;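 active = significant combined selectivity score with lowered wild-type GFP, culture density cut under 30%, mutant RFP and density less affected; inactive = any of these conditions unmet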
Starred values were filed as active, the others as inactive; i = inactive; ? = inconclusive; / = no result shown. An excerpt weighted towards active compounds, which were near 2.5% of everything screened.

SMILES	AF4-AF9 inh	CASP6 VEID inh	RAD52 anneal inh	NSD2 HMT inh	rRNA inh HTS
O=C1O[C@@H](c2ccccc2)[C@@H](c2ccccc2)N2[C@@H](c3ccc(O)cc3)[C@]3(C(=O)Nc4ccccc43)[C@@H](C(=O)N3CCCCCCC3)[C@H]12	0	0	58*	/	/
CCC(CC)=NNc1cccc([N+](=O)[O-])c1	/	/	/	4	/
NC(=O)c1nccc2ccccc12	-4	-2	-12	-1	15
O=C(COc1ccc(Cl)cc1)Nc1ncc([N+](=O)[O-])s1	-7	-1	4	-1	-24*
C=CCn1c(SCC(=O)Nc2nc3ccccc3s2)nc(O)c(CC)c1=O	0	-7	-13	3	-27*
O=C(O)c1ccc(Nc2cc(Cl)c3nonc3c2[N+](=O)[O-])cc1	-6	/	-6	1	-3
O=C(NCC(c1ccc(F)cc1)N1CCOCC1)c1ccc([N+](=O)[O-])o1 (centres undefined)	0	1	-8	2	-18*
O=C1/C(=C/c2cccc(Cl)c2)SC(=S)N1CCC(=O)N1CCCCC1CCO (centres undefined)	5	2	-12	6	-22*
C[C@H]1CN([C@@H](C)CO)C(=O)c2cc(-c3cncnc3)cnc2O[C@@H]1CN(C)C(=O)Cc1cccnc1	-2	-2	14	/	2
C[C@H](CO)N1C[C@H](C)[C@H](CN(C)Cc2ccc(C(=O)O)cc2)Oc2ccc(NC(=O)CCC(F)(F)F)cc2C1=O	-5	0	8	/	7
CCn1nc(C(=O)OCc2cccc(S(=O)(=O)N(C)C)c2)c2ccccc2c1=O	7	1	-8	1	-25*
COc1ccccc1-c1nnc(C2CCN(S(=O)(=O)c3cccc([N+](=O)[O-])c3)CC2)o1	6	-2	-8	0	-22*
Nc1ccc2c(c1)C(=O)c1cc(N)c(Cl)cc1-2	10	7	-6	-2	-19*
C=C(C)COc1ccc(-c2nc(N)ncc2-c2ccc(OC)cc2)c(O)c1	28*	/	/	4	/
c1ccc(-n2c(SCc3nc(-c4cccs4)no3)nnc2-c2ccco2)cc1	7	4	-21	6	-22*
ONC(=Nc1ccccc1Cl)c1c(F)cccc1F	4	-3	-11	-2	-37*
C[C@@H]1CN([C@@H](C)CO)C(=O)c2cc(C#CCN(C)C)cnc2O[C@@H]1CN(C)Cc1ccc(-c2ccccc2)cc1	23	0	-8	/	5
C[C@H](CO)N1C[C@H](C)[C@H](CN(C)C(=O)Nc2ccc(C(F)(F)F)cc2)OCCCC[C@H](C)Oc2ccc(NC(=O)Cc3ccccc3)cc2C1=O	/	/	/	/	3
COc1cc(C2C(C#N)=C(N)OC3=C2C(=O)CCC3)c([N+](=O)[O-])cc1OC (centres undefined)	/	/	/	75*	/
Cc1noc(C)c1S(=O)(=O)N(C)C[C@@H]1OCCCC[C@@H](C)Oc2ccc(NC(=O)NC(C)C)cc2C(=O)N([C@H](C)CO)C[C@@H]1C	2	2	6	/	4
COCC#Cc1ccc([C@@H]2[C@@H](CO)N3C(=O)CN(C(=O)C4CCCC4)C[C@H]23)cc1	-1	2	-8	/	7
CCOC(=O)/C(=N\Nc1ccccc1)P(=O)(c1ccccc1)c1ccccc1	8	1	-7	11	-37*
COc1ccc2c3c(n(C)c2c1)[C@H](CO)NCC31CN(CC2CCOCC2)C1	35*	-28	76*	/	4
CC(=O)N1CC(=O)N2[C@H](CO)[C@@H](c3ccc(-c4ccccc4)cc3)[C@H]2C1	-2	0	11	/	-4
Cc1ccc(S(=O)(=O)N[C@@H]2CC[C@@H](CCn3cc(C4(O)CCCC4)nn3)O[C@H]2CO)cc1	0	2	-2	/	4
CNC(=O)C[C@@H]1CC[C@@H]2[C@H](COc3ccc(NS(=O)(=O)c4ccccc4C)cc3C(=O)N2C)O1	-1	2	18	/	1
CC(=O)N1CCc2c(sc(NC(=O)C3CCCCC3)c2C(N)=O)C1	-1	75*	-68	/	-1
CC(C)NC(=O)N(C)C[C@@H]1Oc2ncc(C#CC3(O)CCCC3)cc2C(=O)N([C@H](C)CO)C[C@H]1C	-2	-1	-2	/	1
COc1ccc(CNC(=S)Nc2ccc3nc(N4CCN(C)CC4)cc(C)c3c2)cc1	26*	-21	47	/	-9

Source: PubChem
